Experimental data from PubChem BioAssay AID1159580 (chemical genetic matrix, 2015).
The campaign covered roughly 5,500 compounds. About 2,000 (36%) were called active. Another 18% or so got no clear call; they are omitted. Cut-off read from the data, not from the text of the source: active = normalized growth mostly below about 0.91 (no sharp cut-off); inconclusive = no clear call, values can overlap the other calls; inactive = mostly above about 0.92. The list shows a part of the results.

Test: chemical genetic growth profiling, strain panel (AID 1159580);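 note: tested at 20 µM; growth read once vehicle control cultures reached saturation at 30 °C; 1 = growth at the plate median or of vehicle wells; lower values mean less growth of the strain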
Details: growth OD

Measured: normalized growth

COc1ccc2c(C)cc(=O)oc2c1
inactive: S. cerevisiae deletion strains, locus YJL187C, strain SWE1 (second series), active compounds read low 1.02 | S. cerevisiae deletion strains, locus YJL187C, strain SWE1, active compounds read low 0.997 | S. cerevisiae deletion strains, locus YJR066W, strain TOR1, active compounds read low 0.933 | S. cerevisiae deletion strains, locus YKL009W, strain mrt4, active compounds read low 1.02 | S. cerevisiae deletion strains, locus YKL068W, active compounds read low 1.03 | S. cerevisiae deletion strains, locus YKL085W, strain MDH1 (second series), active compounds read low 1.01 | S. cerevisiae deletion strains, locus YKL085W, strain MDH1, active compounds read low 1.01 | S. cerevisiae deletion strains, locus YKL160W, strain elf1, active compounds read low 1 | S. cerevisiae deletion strains, locus YKL190W, strain CNB1, active compounds read low 1 | S. cerevisiae deletion strains, locus YKR001C, strain vps1, active compounds read low 1.03 | S. cerevisiae deletion strains, locus YKR026C, strain gcn3, active compounds read low 0.991 | S. cerevisiae deletion strains, locus YKR091W, strain srl3, active compounds read low 0.987 | S. cerevisiae deletion strains, locus YLL001W, strain dnm1, active compounds read low 0.986 | S. cerevisiae deletion strains, locus YLL026W, active compounds read low 1 | S. cerevisiae deletion strains, locus YLL041C, strain sdh2, active compounds read low 0.993 | S. cerevisiae deletion strains, locus YLR027C, strain aat2, active compounds read low 0.991 | S. cerevisiae deletion strains, locus YLR039C, strain RIC1, active compounds read low 1.01 | S. cerevisiae deletion strains, locus YLR058C, strain SHM2, active compounds read low 1.01 | S. cerevisiae deletion strains, locus YLR102C, strain apc9, active compounds read low 1.04 | S. cerevisiae deletion strains, locus YLR113W, strain HOG1, active compounds read low 0.998 | S. cerevisiae deletion strains, locus YLR221C, strain rsa3, active compounds read low 0.993 | S. cerevisiae deletion strains, locus YLR258W, strain gsy2, active compounds read low 0.972 | S. cerevisiae deletion strains, locus YLR262C, strain YPT6 (second series), active compounds read low 0.964 | S. cerevisiae deletion strains, locus YLR268W, strain sec22, active compounds read low 1.03 | S. cerevisiae deletion strains, locus YLR320W, strain mms22, active compounds read low 1 | S. cerevisiae deletion strains, locus YLR330W, strain CHS5, active compounds read low 1.01 | S. cerevisiae deletion strains, locus YLR342W, strain FKS1, active compounds read low 0.989 | S. cerevisiae deletion strains, locus YLR357W, strain rsc2, active compounds read low 0.966 | S. cerevisiae deletion strains, locus YLR370C, strain arc18, active compounds read low 0.997 | S. cerevisiae deletion strains, locus YLR371W, strain rom2, active compounds read low 0.998 | S. cerevisiae deletion strains, locus YLR384C, strain iki3, active compounds read low 0.996 | S. cerevisiae deletion strains, locus YLR418C, strain cdc73, active compounds read low 1.03 | S. cerevisiae deletion strains, locus YML016C, strain PPZ1, active compounds read low 1.02 | S. cerevisiae deletion strains, locus YML032C, strain rad52, active compounds read low 1.01 | S. cerevisiae deletion strains, locus YML120C, strain ndi1, active compounds read low 1.02 | S. cerevisiae deletion strains, locus YML124C, strain tub3, active compounds read low 1.02 | S. cerevisiae deletion strains, locus YMR058W, strain fet3, active compounds read low 0.987 | S. cerevisiae deletion strains, locus YMR078C, strain ctf18, active compounds read low 1.03 | S. cerevisiae deletion strains, locus YMR125W, strain sto1, active compounds read low 0.982 | S. cerevisiae deletion strains, locus YMR129W, active compounds read low 1.01 | S. cerevisiae deletion strains, locus YMR205C, strain PFK2, active compounds read low 0.988 | S. cerevisiae deletion strains, locus YMR223W, strain ubp8, active compounds read low 1.02 | S. cerevisiae deletion strains, locus YMR231W, strain pep5, active compounds read low 0.988 | S. cerevisiae deletion strains, locus YMR307W, strain GAS1, active compounds read low 0.994 | S. cerevisiae deletion strains, locus YNL067W, strain RPL9B, active compounds read low 1.01 | S. cerevisiae deletion strains, locus YNL071W, strain lat1, active compounds read low 0.976 | S. cerevisiae deletion strains, locus YNL183C, strain NPR1, active compounds read low 0.933 | S. cerevisiae deletion strains, locus YNL209W, strain ssb2, active compounds read low 1 | S. cerevisiae deletion strains, locus YNL233W, strain BNI4, active compounds read low 1.02 | S. cerevisiae deletion strains, locus YNL248C, strain rpa49, active compounds read low 0.923 | S. cerevisiae deletion strains, locus YNL250W, strain rad50, active compounds read low 1.04 | S. cerevisiae deletion strains, locus YNL271C, strain bni1, active compounds read low 1.03 | S. cerevisiae deletion strains, locus YNL298W, strain CLA4, active compounds read low 1.01 | S. cerevisiae deletion strains, locus YNL307C, strain MCK1, active compounds read low 1.04 | S. cerevisiae deletion strains, locus YNL322C, strain KRE1 (second series), active compounds read low 1 | S. cerevisiae deletion strains, locus YNL322C, strain KRE1, active compounds read low 1.01 | S. cerevisiae deletion strains, locus YNR049C, strain mso1, active compounds read low 0.969 | S. cerevisiae deletion strains, locus YNR052C, strain pop2, active compounds read low 1.02 | S. cerevisiae deletion strains, locus YOL012C, strain htz1 0.756 | S. cerevisiae deletion strains, locus YOL147C, strain pex11, active compounds read low 1.03 | S. cerevisiae deletion strains, locus YOR001W, strain rrp6, active compounds read low 0.97 | S. cerevisiae deletion strains, locus YOR061W, strain CKA2, active compounds read low 1.01 | S. cerevisiae deletion strains, locus YOR069W, strain VPS5, active compounds read low 1.01 | S. cerevisiae deletion strains, locus YOR070C, strain gyp1, active compounds read low 1 | S. cerevisiae deletion strains, locus YOR080W, strain dia2, active compounds read low 0.99 | S. cerevisiae deletion strains, locus YOR083W, strain WHI5, active compounds read low 0.987 | S. cerevisiae deletion strains, locus YOR106W, strain vam3, active compounds read low 0.959 | S. cerevisiae deletion strains, locus YOR136W, strain idh2, active compounds read low 1.03 | S. cerevisiae deletion strains, locus YOR144C, strain elg1, active compounds read low 1.02 | S. cerevisiae deletion strains, locus YOR184W, strain ser1, active compounds read low 1.02 | S. cerevisiae deletion strains, locus YOR231W, strain MKK1, active compounds read low 0.954 | S. cerevisiae deletion strains, locus YOR265W, strain rbl2, active compounds read low 0.996 | S. cerevisiae deletion strains, locus YOR270C, strain vph1, active compounds read low 0.803 | S. cerevisiae deletion strains, locus YOR290C, strain snf2, active compounds read low 1 | S. cerevisiae deletion strains, locus YOR316C, strain cot1, active compounds read low 1.02 | S. cerevisiae deletion strains, locus YPL051W, strain arl3, active compounds read low 1.01 | S. cerevisiae deletion strains, locus YPL078C, strain atp4, active compounds read low 0.994 | S. cerevisiae deletion strains, locus YPL106C, strain sse1, active compounds read low 0.943 | S. cerevisiae deletion strains, locus YPL240C, strain hsp82, active compounds read low 1.01 | S. cerevisiae deletion strains, locus YPL256C, strain CLN2, active compounds read low 1.01 | S. cerevisiae deletion strains, locus YPR119W, strain clb2, active compounds read low 1.02 | S. cerevisiae deletion strains, locus YPR141C, strain kar3, active compounds read low 1.02 | S. cerevisiae deletion strains, locus YPR163C, strain tif3, active compounds read low 1.03 | S. cerevisiae deletion strains, locus YPR167C, strain met16, active compounds read low 1.02 | S. cerevisiae deletion strains, strain wtn01, active compounds read low 1.01 | S. cerevisiae strains, strain wild type, active compounds read low 1.01
